Shown are actives, neighbours in structure and some others; about 8.3% of the full set was active somewhere.
MCF10A rereplic = DNA re-replication induction in MCF 10a cells. MCF 10A DNA re-replication, Hoechst nuclear intensity, 48 h. Potency, µM (titrated, usually from 46.1 µM), for inactives: at the highest dose activity, positive = re-replication, most hits filed as activators. hit rate 2.9% among 350,000. AID 624296; also: potency is read from the fitted curve at half-maximal effect; % of control where 0% means no effect; nearly all actives have a fitted effect of over 50% in size
Giardia kill = kills Giardia lamblia; Giardia lamblia trophozoite viability; activity change, % at 7.66 µM, hits read low; hit rate 0.15% among 340,000; in the data active = activity change below about -80%; inconclusive = between about -30% and that limit;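 also: parasites exposed to compound for two days anaerobically before the ATP read; % is scaled to controls: 0 for no effect and ±100 for the full control effect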
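Viability, read as ATP luminescence: trophozoites at 100 cells/well, compound added, 48 hrs anaerobic at 37 deg C, then 15-30 min room-temperature development before reading.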
RORgamma inh = ROR gamma (mouse) transcription inhibition. P51450. Drosophila S2 Gal4-RORgamma UAS-luciferase reporter, 20 h. Potency, µM (doses to about 53.6 µM), for inactives: at the highest dose activity change, negative = inhibition, usual class: inhibitors. hit rate 5.4% among 310,000. AID 2551; also: potency is read from the fitted curve at half-maximal effect; % is scaled to controls: 0 for no effect and ±100 for the full control effect; nearly all actives have a fitted effect of over 60% in size
Target sequence (P51450 whole entry, looked up, the tested form may be a part): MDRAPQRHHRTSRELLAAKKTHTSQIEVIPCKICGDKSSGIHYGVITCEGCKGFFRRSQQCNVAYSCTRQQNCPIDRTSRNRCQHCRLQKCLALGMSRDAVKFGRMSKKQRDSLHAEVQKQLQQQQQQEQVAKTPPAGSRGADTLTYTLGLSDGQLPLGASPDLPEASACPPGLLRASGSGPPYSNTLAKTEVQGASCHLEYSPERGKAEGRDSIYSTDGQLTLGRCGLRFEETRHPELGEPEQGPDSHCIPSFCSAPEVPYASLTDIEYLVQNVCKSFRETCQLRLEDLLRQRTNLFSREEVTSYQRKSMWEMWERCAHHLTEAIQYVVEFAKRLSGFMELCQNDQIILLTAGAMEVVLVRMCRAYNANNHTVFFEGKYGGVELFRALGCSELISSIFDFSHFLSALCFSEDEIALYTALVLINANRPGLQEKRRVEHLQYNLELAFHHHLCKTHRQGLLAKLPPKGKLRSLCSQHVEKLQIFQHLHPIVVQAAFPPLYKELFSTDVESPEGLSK
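ROR gamma transcriptional activity was tracked as Gal4-UAS luciferase output in stably transfected Drosophila Schneider cells, with compound added 1 hr before 700 uM copper sulfate induction and a 20 hr ambient-temperature incubation.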
SW480 rerep = inducers of DNA re-replication in SW480 colon cancer cells | hit rate 1.8% among 340,000 | Potency, µM (titrated, usually from 46.1 µM), inactives show top-dose re-replication activation, most hits filed as activators | SW480 DNA re-replication, Hoechst DNA content imaging, 48 h | AID 624297; also: potency is read from the fitted curve at half-maximal effect; % of control where 0% means no effect; nearly all actives have a fitted effect of over 55% in size
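DNA re-replication was detected as more nuclei of elevated Hoechst intensity after 48 hr exposure to compound (23 nL pinned per well of 250 cells).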
VP16 counter = counter-screen for ROR gamma inhibitors: Gal4-VP16 reporter. Drosophila S2 Gal4-VP16 UAS-luciferase, luminescence, 20 h. Potency, µM (doses to about 53.6 µM), for the others: top-dose activity, negative = inhibition, usual class: inhibitors. hit rate 3.5% among 310,000;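 also: Gal4-VP16 expression switched on by copper sulfate through the metallothionein promoter; potency is read from the fitted curve at half-maximal effect; % is scaled to controls: 0 for no effect and ±100 for the full control effect; nearly all actives have a fitted effect of over 50% in size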
Chronic BCR inh = chronic active BCR signaling inhibition. ABC-DLBCL IkBa-CBG/CBR reporter, luminescence ratio, 4 h. hit rate 0.05% among 340,000. AID 493014. Potency, µM (series often up to 46.1 µM), for the others: at the highest dose activity change, negative = inhibition, most hits filed as inhibitors; active = well fitted inhibition curve with a large enough effect in the signal ratio, with a control signal flat, not every such curve was filed as active; inconclusive = small, poorly fitted or top-dose-only effect, or effect the other way, or a change in a side signal; the % refers to the signal ratio;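 also: potency is read from the fitted curve at half-maximal effect; plate controls were basal doxycycline-induced cells for no effect and cells given 10 µM MG132 for full effect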
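TMD8 human ABC-DLBCL cells with doxycycline-inducible IκBα–green luciferase fusion and unfused red luciferase, in 0.5% FBS medium; compounds up to 46 uM, 4 h at 37C. Green/red luminescence ratio, filter-overlap corrected, fitted to concentration-response curves.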
Starred values were filed as active, the others as inactive; ? = inconclusive; . = no result shown; [ ] = another dose, or the depositor's remark. Unless noted, calls follow the shape of the dose curve; as a rule, active = well fitted curve in the direction sought with a large enough effect; inconclusive = small, poorly fitted or top-dose-only effect, or another doubt; inactive = no such curve, though single readings can be large; an effect the other way counts as inactive or inconclusive.

SMILES | MCF10A rereplic | Giardia kill | RORgamma inh | SW480 rerep | VP16 counter | Chronic BCR inh
CCOc1ccccc1NC(=O)COC(=O)C1CCC(=O)N1 (stereo not drawn) | -8% | -2 | . | -13% | . | 5%
Cc1ccc(SCCN2CCN(CCc3ccccc3)CCC2=O)cc1 | 28% | 5 | 0% | -3% | 8% | -12%
COc1ccc(-n2c(SCC(=O)NCCCN3CCCC3=O)nnc2C(C)N2CCCCC2)cc1 (stereo not drawn) | 1.3µM* | 3 | 9% | -27% | 13% | 7%
CN(C1=C(NC(=O)c2ccccc2)C(=O)c2ccccc2C1=O)C1CCS(=O)(=O)C1 (stereo not drawn) | 23µM* | -21 | 14µM* | ? | 7.1µM* | 17%
COc1ccc(C=C2c3ccccc3C(=O)c3ccccc32)cc1O | . | . | 3% | . | 11% | .
NC(=O)C1=C[C@H](C2CCCCC2)C[C@H](OCc2ccc(CO)cc2)O1 | 4% | 13 | 40% | -68%[9.22 µM] | 1% | ?
Cc1cc(C)n(CC(=O)N/N=C/c2ccc([N+](=O)[O-])s2)n1 | ? | ? | -11% | 21µM* | 8% | -2%
Cc1ccc(C)c(NC(=S)NC(NC(=O)OCc2ccccc2)C(Cl)(Cl)Cl)c1 (stereo not drawn) | ? | 16 | 14µM* | ? | ? | 12%
COc1ccc(CN2CCN(CC3CC3)CC2CCO)c(C)c1C (stereo not drawn) | 26µM* | 27 | . | -42% | . | 0%
Cc1ccc(S(=O)(=O)N2CCN(c3nc(-c4ccc(CN5CCNCC5)s4)nc4ccccc34)CC2)cc1 | . | 25 | . | . | . | .
CCOC(=O)c1cc2c(=O)n3ccccc3nc2n(Cc2ccc(Cl)cc2)c1=N | 1.6µM* | 8 | . | 2.1µM* | . | .
CCOC(=O)C1=C(N)Oc2ccc3ccccc3c2C1c1ccc(O)c(OC)c1 (stereo not drawn) | ? | 9 | 10% | 1% | 0% | ?
S=c1[nH]cnc2sc(-c3ccccc3)cc12 | 7% | -8 | 1.4µM* | -3% | 4.5µM* | ?
CC1=CC(C)(C)Nc2ccc(OC(=O)c3ccco3)cc21 | 4.1µM* | 7 | 2.8µM* | 18µM* | 5.6µM* | ?
COc1ccccc1[C@@H]1C(c2ccc(F)cc2)=NN(c2ccccc2)[C@H]1C(=O)N1CCOC1=O | 4.1µM* | 13 | 13% | 21µM* | 1% | 3%
CC(C)(C)c1cc(OS(C)(=O)=O)ccc1O | 21% | 8 | 21% | -2% | ? | ?
COc1cc(/C=C2/CCCC(C(=O)C(F)(F)F)=C2O)ccc1O | 7% | -23 | ? | 4% | 6% | -2%
CCN(CC)S(=O)(=O)c1ccc(/C(O)=C(\C#N)c2nc3ccccc3n2C)cc1 | -1% | 12 | 2.8µM* | 17% | 5.6µM* | ?
CC(C)C[C@H](NC(=O)c1[nH]cnc1C(=O)N[C@@H](Cc1ccccc1)C(=O)OC(C)(C)C)C(=O)OCc1ccccc1 | ? | -2 | 7.9µM* | 1% | ? | ?
Cc1ccc(S(=O)(=O)/N=C2/NC(=O)/C(=C/c3ccc(Br)o3)S2)cc1 | ? | -8 | 21% | 1% | -9% | ?
CSc1cc(-c2ccc(Cl)cc2)[nH]c(=O)c1C#N | 13% | -9 | 4% | -24% | 0% | ?
O=C1N[C@@H](Cc2c[nH]c3ccccc23)C(=O)N[C@H]1Cc1c[nH]c2ccccc12 | . | . | -10% | . | -2% | .
c1ccc(CC2CCN(c3ncnc4sccc34)CC2)cc1 | 20% | 20 | 10µM* | ? | 4µM* | 0%
Nc1cc2c(cc1C(=O)c1cccc(Br)c1)OCCO2 | 21µM* | -10 | -12% | ? | 4% | 6%
c1ccc(-c2csc3ncnc(N4CCN(Cc5ccc6c(c5)OCO6)CC4)c23)cc1 | 8% | 22 | 9% | -21% | -2% | 1%
SMILES | MCF10A rereplic | Giardia kill | RORgamma inh | SW480 rerep | VP16 counter | Chronic BCR inh
O=C1NC[C@H](c2ccccc2)N(CCC23CC4CC(CC(C4)C2)C3)C1=O | 11% | 2 | . | -4% | . | -3%
CCC(CC)c1nnc(NC(=O)c2ccc(S(=O)(=O)N3CCc4ccccc4C3)cc2)s1 | ? | -11 | 0% | -5% | -2% | 5%
CCN(C(=S)NCc1ccccc1)c1cccc2ccccc12 | ? | -5 | 7.1µM* | 3% | ? | 4%
CCOC(=O)c1cc(-c2ccccc2)nc2nc(N3CCCCC3)sc12 | 9.2µM* | 14 | 17% | 4% | -1% | ?
CN(c1ccccc1)c1nc(-n2ccnc2)nc(-n2ccnc2)n1 | -1% | 4 | -12% | 0% | -4% | 7%
Cc1cc(C)cc(C(=O)NC(=S)Nc2ccc(Cc3ccncc3)cc2)c1 | ? | -7 | 7.9µM* | ? | ? | ?
COC(=O)/C(=C(/F)Sc1cc(C)c(O)c(C)c1)C(F)(F)F | 26µM* | -1 | 11% | ? | 5% | ?
NNc1ncnc2sc3c(c12)CCC3 | ? | 4 | 3.2µM* | ? | 4µM* | -3%
CC1CCc2c(sc3nn[nH]c(=O)c23)C1 (stereo not drawn) | 4% | 8 | 30% | 1% | -17% | 4%
O=C1CC(c2ccc(F)cc2)CC2=C1C=Nc1ccccc1N2 (stereo not drawn) | ? | 6 | 18% | 2% | -10% | -4%
CCc1ccc(C2=NNC(=Nc3cccc(S(=O)(=O)N(C)C)c3)SC2)cc1 | ? | -18 | ? | 21µM* | -12% | 3%
CCN(Cc1ccccc1)C(=O)Cn1c(=O)n(-c2ccc(Cl)c(Cl)c2)c(=O)c2c(C)c(C(=O)N(C)C)sc21 | . | . | . | . | . | -10%
O=C(O)c1ccccc1NS(=O)(=O)c1cccc(-n2sc3ccccc3c2=O)c1 | 15µM* | 6 | 11% | ? | ? | ?
O=C(O)Cc1c[nH]c2ccc(O)cc12 | ? | 4 | . | ? | . | .
COc1ccc(NC(=O)CNC(=O)CC23CC4CC(CC(C4)C2)C3)c(OC)c1 | 12% | 16 | . | -2% | . | -2%
Cc1ccc(S(=O)(=O)Nc2ccc3c(c2)OCCO3)c(C)c1NS(C)(=O)=O | 7% | 0 | 19% | 9% | -4% | -1%
Cc1nc2ccccn2c1C(=O)NC1CCCc2ccccc21 (stereo not drawn) | -1% | 3 | ? | 5% | 13µM* | -4%
O=C(COc1ccccc1[N+](=O)[O-])Nc1cccc(C(=O)Nc2ccccc2C(=O)O)c1 | -48% | 19 | -12% | -4% | -5% | -9%
COc1ccc(CNS(=O)(=O)CCNC(=O)c2cccc(OC)c2)cc1 | 3% | 13 | . | -3% | . | 1%
O=C(NNC(=O)c1ccc(Cl)c(Cl)c1)c1ccncc1 | 0% | 16 | . | -103% | . | .
Cc1[nH][nH]c(=O)c1C(c1c(C)[nH][nH]c1=O)c1cn(Cc2ccccc2Cl)c2ccccc12 | 6.5µM* | 7 | ? | 16µM* | -11% | ?
COc1ccc2[nH]c(-c3cccc(F)c3)cc(=O)c2c1 | 1.3µM* | -9 | 8%[96.6 µM] | 0.73µM* | 12%[96.6 µM] | ?
